# The full ranking holds about 140,000 sequences; the median of “enrichment ratio after two sorts for PhoP signalling” is about 0, and the highest 2% start at about 11. The sample holds the highest values, similar sequences and a random draw of the others, so the mix is not that of the screen.
# B1: PhoQ; a variant is named by its letters at X, in order, P23837 (parent)
# chain: MKKLLRLFFPLSLRVRFLLATAAVVLVLSLAYGMVALIGYSVSFDKTTFRLLRGESNLFYTLAKWENNKLHVELPENIDKQSPTMTLIYDENGQLLWAQRDVPWLMKMIQPDWLKSNGFHEIEADVNDTSLLLSGDHSIQQQLQEVREDDDDAEMTHSVAVNVYPATSRMPKLTIVVVDTIPVELKSSYMVWSWFIYVLSANLLLVIPLLWVAAWWSLRPIEALAKEVRELEEHNRELLNPATTRELTSLVRNLNRLLKSERERYDKYRTTLTDLTHSLKTPLXXLQXXLRSLRSEKMSVSDAEPVMLEQISRISQQIGYYLHRASMRGGTLLSRELHPVAPLLDNLTSALNKVYQRKGVNISLDISPEISFVGEQNDFVEVMGNVLDNACKYCLEFVEISARQTDEHLYIVVEDDGPGIPLSKREVIFDRGQRVDTLRPGQGVGLAVAREITEQYEGKIVAGESMLGGARMEVIFGRQHSAPKDE
# Variants of: B1
# Assay: enrichment ratio after two sorts for PhoP signalling (ratio (wild type AVST 3.29)); higher = more functional
# Conditions: with PhoP (E. coli)
row,Variant,enrichment ratio
1,WEHT,≤ 0.25
2,FCPF,≤ 0.25
3,IDMQ,≤ 0.25
4,VSQK,≤ 0.25
5,HKCQ,≤ 0.25
6,AICQ,3.77
7,AWCQ,≤ 0.25
8,TKCQ,11.7
9,MKCQ,≤ 0.25
10,AKCQ,19.1
11,PWVC,≤ 0.25
12,TKCS,13.2
13,MMCL,4.1
14,GGMT,≤ 0.25
15,MKCL,16.5
16,AKCV,3.07
17,KKCL,1.66
18,TKCI,10.8
19,TKCE,7.83
20,KKCV,≤ 0.25
21,TKCV,30.6
22,TKCL,14.6
23,HKCL,3.32
24,SKMP,≤ 0.25
25,GFDT,≤ 0.25
26,WRTW,≤ 0.25

row,Variant,enrichment ratio
1,DDAA,≤ 0.25
2,ARFW,≤ 0.25
3,AEFC,6.7
4,SIAC,13
5,KKAC,≤ 0.25
6,NGAC,≤ 0.25
7,AIAC,19.1
8,SPAC,≤ 0.25
9,AEYS,1.65
10,KYAC,≤ 0.25
11,VHAC,≤ 0.25
12,TGAC,11.4
13,GGAC,≤ 0.25
14,AEAC,43.5
15,MDLS,≤ 0.25
16,WPPG,≤ 0.25
17,LANA,≤ 0.25
18,GFDD,≤ 0.25
19,LCAI,≤ 0.25
20,VLNL,≤ 0.25
21,TIAC,12.1
22,AAAC,≤ 0.25
23,RIAC,≤ 0.25
24,WIAC,≤ 0.25
25,AKAC,19.7
26,ADAC,0.792

row,Variant,enrichment ratio
1,MYGT,≤ 0.25
2,TEWY,0.326
3,MPYR,≤ 0.25
4,LTQQ,≤ 0.25
5,TTHP,≤ 0.25
6,YTMQ,0.469
7,TTMQ,30.4
8,YTHQ,≤ 0.25
9,ITQQ,≤ 0.25
10,TTQQ,21.5
11,TTHQ,26.2
12,GYMQ,≤ 0.25
13,YIIQ,≤ 0.25
14,QERY,≤ 0.25
15,QQLY,≤ 0.25
16,CLCR,≤ 0.25
17,VMKE,≤ 0.25
18,VTRG,≤ 0.25
19,QNQF,≤ 0.25
20,TTPI,4.3
21,ITLT,≤ 0.25
22,YTLT,≤ 0.25
23,TTLA,16.9
24,YTLS,4.88
25,TTLT,15.8
26,CTLS,≤ 0.25

row,Variant,enrichment ratio
1,YTLA,4.01
2,TTLS,15.1
3,IYDI,≤ 0.25
4,EDSR,≤ 0.25
5,KMPM,≤ 0.25
6,YVSD,≤ 0.25
7,RQYR,≤ 0.25
8,HAKY,≤ 0.25
9,DMQN,≤ 0.25
10,MLWE,≤ 0.25
11,TNAY,2.94
12,MNYI,9.81
13,MNHF,4.26
14,TNAQ,4.37
15,MNNY,15.3
16,MNHP,≤ 0.25
17,MNAQ,11.8
18,MNYY,≤ 0.25
19,MNAY,17
20,FVVQ,≤ 0.25
21,PGYA,≤ 0.25
22,ELDY,≤ 0.25
23,TSCL,19.6
24,KSCL,≤ 0.25
25,RGCL,≤ 0.25
26,SGGL,6.41

row,Variant,enrichment ratio
1,CSCL,16.1
2,NSCL,≤ 0.25
3,FSCL,8.2
4,SGDL,≤ 0.25
5,GGCL,8.88
6,TGCL,22.4
7,SGCL,15.6
8,CSCS,≤ 0.25
9,PKNL,≤ 0.25
10,TSYE,≤ 0.25
11,RGSH,≤ 0.25
12,NMFD,≤ 0.25
13,IIHI,≤ 0.25
14,LILE,≤ 0.25
15,NHCE,≤ 0.25
16,NSGM,≤ 0.25
17,HPWS,≤ 0.25
18,GNCL,18.1
19,YHCL,≤ 0.25
20,GNNL,2.95
21,YSKR,≤ 0.25
22,RNAK,≤ 0.25
23,GNTM,1.94
24,ATPM,0.758
25,ATTI,13.7
26,GHTM,≤ 0.25

row,Variant,enrichment ratio
1,ATTM,16.6
2,ANTM,44
3,ATWM,≤ 0.25
4,ATTA,≤ 0.25
5,ADTM,≤ 0.25
6,AITM,23.3
7,ATTK,10.4
8,KKTM,≤ 0.25
9,GVVP,≤ 0.25
10,QMYN,≤ 0.25
11,EFPL,≤ 0.25
12,KIKD,≤ 0.25
13,EALR,≤ 0.25
14,FKYT,≤ 0.25
15,VDAS,≤ 0.25
16,EAHV,≤ 0.25
17,NFSK,≤ 0.25
18,DNFH,≤ 0.25
19,TKWF,13.4
20,HKWF,≤ 0.25
21,FQWF,≤ 0.25
22,QPWF,≤ 0.25
23,QGWF,18.8
24,QKWF,12.7

# Source: a collection of fitness landscapes (doi:10.1126/science.1257360)
